These results are taken from the supplement of paper PMC10646978.

± gives the standard deviation.

Holding throughout (conditions): modulator concentration 10 µM
Test [1] has as its system RAW-Dual (murine macrophage reporter line). In words: NF-kB reporter (SEAP) activity fold change vs agonist alone; higher = enhanced NF-kB activity. The method in brief: (§1)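 RAW-Dual murine macrophage reporter cells were plated at 50 000 per well in 384-well plates, pin-transferred compound to 10 μM final, and pre-incubated for 1 hour at 37 °C before a PRR agonist was added and the cells incubated overnight. NF-κB activity was read from supernatant SEAP with QUANTI-Blue at 620 nm absorbance, and IRF activity from Lucia luciferase with QUANTI-Luc by luminescence. Each signal was expressed as fold change by dividing by the mean agonist-only control on the same plate. Two replicate plates were averaged, with errors obtained by propagation.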

For test [2] the test system is unchanged. The test is described as follows: IRF reporter (Lucia luciferase) activity fold change vs agonist alone; higher = enhanced IRF activity. The method, boiled down:
as §1

For test [3] the test system is unchanged. In words: viability score (confluency relative to resting cells, overnight) (fraction); higher = more viable, active = viable (0.7 or more). The method, boiled down:
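RAW-Dual macrophages in 384-well plates were exposed overnight to compound at 10 μM final. Confluency was imaged with IncuCyte, and two confluency masks were generated with IncuCyte software over all imaged wells. The viability score is confluency expressed relative to resting cells. Compounds were called viable if both masks exceeded 70% of resting cells.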

The mark [4] stands for this setting: agonist: CpG ODN 1826 0.5 ug/mL.

Regarding `COc1ccc(N2CC(NC(=O)Nc3cccc(Cl)c3C)CC2=O)cc1OC` (stereo not drawn), the NF-kB reporter in test [1] (setting [4]) came out at 0.89 ± 0.064; in test [1] (agonist: LPS 0.1 ug/mL), 1 ± 0.085; in test [1] (agonist: MPLA […]) it was 1.01 ± 0.061. The IRF reporter was 0.977 ± 0.074 in test [2] (agonist: 3'3'-cGAMP 10 ug/mL), 1.1 ± 0.21 in test [2] (agonist: LPS 0.1 ug/mL) and 1.15 ± 0.45 in test [2] (agonist: MPLA […]). In addition, the viability score in test [3] was 0.973 (active).

For the compound `O=c1oc2cc(O)ccc2c2ccccc12`, the NF-kB reporter in test [1] (setting [4]) was 1.05 ± 0.12; in test [1] (agonist: LPS 0.1 ug/mL) it was 0.932 ± 0.085; in test [1] (agonist: MPLA […]) it was 1.06 ± 0.038. The IRF reporter in test [2] (agonist: 3'3'-cGAMP 10 ug/mL) was found to be 0.813 ± 0.15; in test [2] (agonist: LPS 0.1 ug/mL) it was 1.06 ± 0.097; in test [2] (agonist: MPLA […]) it was 1.28 ± 0.17. Besides, the viability score in test [3] is 0.782 (active).

As to `CCOC(=O)C1=C(C)NC(C)=C(C(=O)OCC)C1c1cc(Cl)cc(Cl)c1OC`, the NF-kB reporter in test [1] (setting [4]) was 0.478 ± 0.064; in test [1] (agonist: LPS 0.1 ug/mL) it was 0.44 ± 0.037; in test [1] (agonist: MPLA […]) it was 1.05 ± 0.1. Also, the IRF reporter in test [2] (agonist: 3'3'-cGAMP 10 ug/mL) worked out at 1.07 ± 0.16; in test [2] (agonist: LPS 0.1 ug/mL) it was 0.852 ± 0.039; in test [2] (agonist: MPLA […]) it was 2.23 ± 0.43. Besides, the viability score in test [3] is 0.216 (inactive).

Turning to `Cc1cccc(C)c1N(CC(=O)Nc1ccc(-c2ncon2)cc1)C(=O)C1CCS(=O)(=O)CC1`, the figures for the NF-kB reporter in test [1] (setting [4]), in test [1] (agonist: LPS 0.1 ug/mL) and in test [1] (agonist: MPLA […]) were 1.06 ± 0.083, 0.939 ± 0.075 and 1.05 ± 0.024, respectively. In addition, the IRF reporter was 0.976 ± 0.098 in test [2] (agonist: 3'3'-cGAMP 10 ug/mL), 0.997 ± 0.13 in test [2] (agonist: LPS 0.1 ug/mL) and 0.982 ± 0.086 in test [2] (agonist: MPLA […]). Also, the viability score in test [3] is 0.999 (active).

As for `Cc1cc(-c2csc(NCc3ccccc3)n2)c(C)o1.Cl`, the values for the NF-kB reporter in test [1] (setting [4]), in test [1] (agonist: LPS 0.1 ug/mL) and in test [1] (agonist: MPLA […]) were 0.766 ± 0.043, 0.892 ± 0.13 and 1 ± 0.026, respectively. In addition, the IRF reporter in test [2] (agonist: 3'3'-cGAMP 10 ug/mL) was 0.576 ± 0.026; in test [2] (agonist: LPS 0.1 ug/mL), 0.924 ± 0.07; in test [2] (agonist: MPLA […]) it was 1.1 ± 0.13. Besides, the viability score in test [3] is 0.991 (active).

For the compound `COC(=O)c1ccc(C=NN=C2C(=O)Nc3ccccc32)cc1`, the NF-kB reporter in test [1] (setting [4]) was found to be 0.968 ± 0.069; in test [1] (agonist: LPS 0.1 ug/mL), 1.05 ± 0.09; in test [1] (agonist: MPLA […]), 0.995 ± 0.028. The IRF reporter in test [2] (agonist: 3'3'-cGAMP 10 ug/mL) came to 0.527 ± 0.028; in test [2] (agonist: LPS 0.1 ug/mL), 1.09 ± 0.053; in test [2] (agonist: MPLA […]), 1.13 ± 0.11. The viability score in test [3] is 0.998 (active).

For `NNC(=O)c1ccncc1`, the NF-kB reporter came to 1.51 ± 0.21 in test [1] (setting [4]), 1.33 ± 0.21 in test [1] (agonist: LPS 0.1 ug/mL) and 1.31 ± 0.14 in test [1] (agonist: MPLA […]). In addition, the IRF reporter in test [2] (agonist: 3'3'-cGAMP 10 ug/mL) was 0.91 ± 0.028; in test [2] (agonist: LPS 0.1 ug/mL), 1.42 ± 0.12; in test [2] (agonist: MPLA […]), 1.11 ± 0.14. The viability score in test [3] was 0.999 (active).

`CCSc1nnc(NC(=O)Cc2ccc([N+](=O)[O-])cc2)s1`: the NF-kB reporter in test [1] (setting [4]) turned out to be 1.04 ± 0.21; in test [1] (agonist: LPS 0.1 ug/mL), 1.02 ± 0.085; in test [1] (agonist: MPLA […]) it was 0.96 ± 0.097. Besides, the IRF reporter in test [2] (agonist: 3'3'-cGAMP 10 ug/mL) was 0.926 ± 0.026; in test [2] (agonist: LPS 0.1 ug/mL), 1 ± 0.096; in test [2] (agonist: MPLA […]), 1.07 ± 0.12. In addition, the viability score in test [3] was 1 (active).

In the case of `CCOc1ccc(C=NNc2nc(C)cs2)c(O)c1`, the NF-kB reporter in test [1] (setting [4]) is 0.949 ± 0.087; in test [1] (agonist: LPS 0.1 ug/mL), 0.965 ± 0.13; in test [1] (agonist: MPLA […]), 1.03 ± 0.073. The IRF reporter in test [2] (agonist: 3'3'-cGAMP 10 ug/mL) was 0.624 ± 0.024; in test [2] (agonist: LPS 0.1 ug/mL), 0.988 ± 0.069; in test [2] (agonist: MPLA […]), 0.981 ± 0.15. In addition, the viability score in test [3] is 0.999 (active).

Turning to `O=C1OC(=O)C2C3CCC(O3)C12` (stereo not drawn), the results for the NF-kB reporter in test [1] (setting [4]), in test [1] (agonist: LPS 0.1 ug/mL) and in test [1] (agonist: MPLA […]) were 1.66 ± 0.13, 1.45 ± 0.15 and 2.06 ± 0.2, respectively. Moreover, the values for the IRF reporter in test [2] (agonist: 3'3'-cGAMP 10 ug/mL), in test [2] (agonist: LPS 0.1 ug/mL) and in test [2] (agonist: MPLA […]) were 1.77 ± 0.076, 1.65 ± 0.22 and 1.72 ± 0.38, respectively. For the same compound, the viability score in test [3] is 0.94 (active).

As to `c1ccc(Nc2nc(Nc3ccccc3)nc(N3CCCCC3)n2)cc1`, the NF-kB reporter in test [1] (setting [4]) is 0.605 ± 0.04; in test [1] (agonist: LPS 0.1 ug/mL) it was 1.01 ± 0.062; in test [1] (agonist: MPLA […]), 0.977 ± 0.064. Moreover, the IRF reporter in test [2] (agonist: 3'3'-cGAMP 10 ug/mL) turned out to be 1.05 ± 0.053; in test [2] (agonist: LPS 0.1 ug/mL), 1.53 ± 0.15; in test [2] (agonist: MPLA […]), 1.22 ± 0.2. Further, in test [3], the viability score was 0.995 (active).

Consider `N#Cc1nc(-c2ccc(COc3ccccc3)o2)oc1N1CCCCC1`, for which the NF-kB reporter in test [1] (setting [4]) is 1.07 ± 0.06; in test [1] (agonist: LPS 0.1 ug/mL), 1.24 ± 0.077; in test [1] (agonist: MPLA […]), 1.12 ± 0.069. Also, the results for the IRF reporter in test [2] (agonist: 3'3'-cGAMP 10 ug/mL), in test [2] (agonist: LPS 0.1 ug/mL) and in test [2] (agonist: MPLA […]) were 1.27 ± 0.071, 1.53 ± 0.1 and 1.3 ± 0.14, respectively. Further, the viability score in test [3] was 0.981 (active).

As for `O=C1C(Cl)=C(N2CCCCC2)C(=O)N1c1cc(Cl)c(Cl)cc1Cl`, the NF-kB reporter came to 0.743 ± 0.063 in test [1] (setting [4]), 0.737 ± 0.049 in test [1] (agonist: LPS 0.1 ug/mL) and 0.857 ± 0.03 in test [1] (agonist: MPLA […]). For the same compound, the IRF reporter in test [2] (agonist: 3'3'-cGAMP 10 ug/mL) was 0.352 ± 0.026; in test [2] (agonist: LPS 0.1 ug/mL), 1.07 ± 0.1; in test [2] (agonist: MPLA […]), 1.01 ± 0.15. Moreover, in test [3], the viability score was 0.993 (active).

For `COC(CNS(=O)(=O)c1cccnc1)c1ccc(C)s1` (stereo not drawn), the NF-kB reporter is 1.06 ± 0.073 in test [1] (setting [4]), 0.992 ± 0.086 in test [1] (agonist: LPS 0.1 ug/mL) and 1.01 ± 0.096 in test [1] (agonist: MPLA […]). Further, the IRF reporter in test [2] (agonist: 3'3'-cGAMP 10 ug/mL) stood at 1.01 ± 0.04; in test [2] (agonist: LPS 0.1 ug/mL), 1.02 ± 0.048; in test [2] (agonist: MPLA […]), 0.958 ± 0.12. Also, the viability score in test [3] was 0.997 (active).
